Screens deposited in PubChem BioAssay by National Center for Advancing Translational Sciences (NCATS).
The list is not random: actives were taken first. Their share in the collection is about 11%.
SW480 rerep: DNA re-replication induction in SW480 cells. SW480 DNA re-replication, Hoechst DNA content imaging, 48 h. Potency, µM (doses to about 46.1 µM), without a hit: top-dose re-replication activation, actives largely listed as activators. 1.8% of 340,000 active. AID 624297; further: potency means the concentration at half of the fitted maximal effect; % of control where 0% means no effect; nearly all actives have a fitted effect of over 55% in size
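Cells (250 per well) received 23 nL compound or DMSO by pin tool and were kept 48 hr at 37 C, 5% CO2. Nuclei were then stained with Hoechst for 40 min and scanned for DNA content.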
RORg inh: blocks mouse ROR gamma transcriptional activity; P51450; Drosophila S2 Gal4-RORgamma UAS-luciferase reporter, 20 h; Potency, µM (top dose mostly 53.6 µM), without a hit: at the top dose activity change, negative = inhibition, hits mostly inhibitors; 5.4% of 310,000 active; further: potency means the concentration at half of the fitted maximal effect; on the % scale 0 is the no-effect control and ±100 the full control effect; nearly all actives have a fitted effect of over 60% in size
Target sequence (P51450 whole entry, looked up, the tested form may be a part): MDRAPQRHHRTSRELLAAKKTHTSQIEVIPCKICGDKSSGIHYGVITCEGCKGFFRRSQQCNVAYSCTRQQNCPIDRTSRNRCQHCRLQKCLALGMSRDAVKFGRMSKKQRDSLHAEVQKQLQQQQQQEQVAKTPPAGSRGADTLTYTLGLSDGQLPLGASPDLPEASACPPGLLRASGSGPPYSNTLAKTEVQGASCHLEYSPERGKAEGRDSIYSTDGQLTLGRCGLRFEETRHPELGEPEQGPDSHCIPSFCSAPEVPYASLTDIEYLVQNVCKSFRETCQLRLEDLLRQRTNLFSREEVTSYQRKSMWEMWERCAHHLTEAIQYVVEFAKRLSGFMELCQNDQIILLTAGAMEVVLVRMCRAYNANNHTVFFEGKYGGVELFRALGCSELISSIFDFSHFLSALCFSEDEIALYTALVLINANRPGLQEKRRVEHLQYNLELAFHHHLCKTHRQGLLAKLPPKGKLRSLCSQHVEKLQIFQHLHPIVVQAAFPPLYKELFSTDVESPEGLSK
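Luciferase reporter read in Schneider cells carrying Gal4-RORγ (mouse) and UAS-Photinus luciferase; cells given compound 1 h before 700 uM copper sulfate induction, then incubated 20 h at ambient temperature.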
IL-1B inflam inh: blocks inflammasome-driven IL-1 beta release | 4.7% of 360,000 active | activity change, % at 57.5 µM | THP-1 LPS/ATP IL-1B secretion, AlphaLISA, 16 h; stronger effect = lower value | AID 743279; in the data active means activity change below about -50%; inconclusive means mostly about -30% to -49%; further: on the % scale 0 is the no-effect control and ±100 the full control effect
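Secreted IL-1B measured by AlphaLISA bead assay after 16 h compound exposure of THP-1 cells; compounds (final up to 57.5 uM) added 1 h before LPS (250 ng/mL) and ATP (1.25 mM) stimulation; lower signal means less secretion.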
MCF10A rerep: inducers of DNA re-replication in MCF 10A breast cells. Potency, µM (series often up to 46.1 µM), without a hit: top-dose activity, positive = re-replication, actives largely listed as activators. 2.9% of 350,000 active. MCF 10A DNA re-replication, Hoechst nuclear intensity, 48 h. AID 624296; further: potency means the concentration at half of the fitted maximal effect; % of control where 0% means no effect; nearly all actives have a fitted effect of over 50% in size
Gal4-VP16 FLuc: counter-screen for ROR gamma inhibitors: Gal4-VP16 reporter. Drosophila S2 Gal4-VP16 UAS-luciferase, luminescence, 20 h. Potency, µM (series often up to 53.6 µM), inactives show at the top dose activity, negative = inhibition, most hits filed as inhibitors. AID 2546. 3.5% of 310,000 active;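 further: Gal4-VP16 expression switched on by copper sulfate through the metallothionein promoter; potency means the concentration at half of the fitted maximal effect; on the % scale 0 is the no-effect control and ±100 the full control effect; nearly all actives have a fitted effect of over 50% in size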
* marks the source's active call; other numbers are inactive results; ? = inconclusive; . = no result shown; [ ] = remark or other dose. Unless noted, the call rests on the fitted dose curve; in most records, active means well fitted curve in the direction sought with a large enough effect; inconclusive means small, poorly fitted or top-dose-only effect, or another doubt; inactive means no such curve, though single readings can be large; an effect the other way counts as inactive or inconclusive.

SMILES	SW480 rerep	RORg inh	IL-1B inflam inh	MCF10A rerep	Gal4-VP16 FLuc
COc1cccc(NC(=O)Nc2ccc(Cc3ccncc3)cc2)c1	-3%	?	?	?	?
CCOc1cc(CNc2ccc(N3CCCCC3)cc2)cc(Br)c1OCC(=O)NC(C)(C)C	11%	-33%	-86*	?	-27%
Cc1ccc(NC(=O)CSc2ncnc3ccccc23)cc1S(=O)(=O)N1CCOCC1	-2%	41%	-100*	13%	-12%
CC(=O)c1cccc(Nc2nc(-c3ccccc3)nc3ccccc23)c1	1%	40%	-22	?	3%
Fc1ccc2nc3n(c2c1F)CCCCCC3	-12%	11µM*	25	?	-21%
O=C(Nc1ccccc1)C1Cc2c(-c3ccco3)ccnc2O1 (centres undefined)	.	.	-6	.	.
O=C(CCN1CCCC1)Nc1ccccc1	-1%	-2%	16	0%	?
COC(=O)NC(=C(Cl)Cl)S(=O)(=O)c1ccccc1	?	10µM*	-118*	7.3µM*	18µM*
CN(C)CCNc1nc(-c2ccccc2)c2c(c1C#N)CC(C)(C)OC2	2%	-14%	-18	5%	-13%
CCNC(=S)N1CCN(c2cccc(C(F)(F)F)c2)CC1	5%	?	-25	3%	-10%
Cc1noc(C)c1C(=O)Nc1nc(C23CC4CC(CC(C4)C2)C3)cs1	9%	?	-58*	?	22µM*
CC(C)(C)c1ccc(CSc2nc(N)cc(=O)[nH]2)cc1	0%	-45%	-2	10%	7.9µM*
COc1ccc(CC(=O)Nc2ccc(S(=O)(=O)Nc3ncccn3)cc2)cc1OC	16µM*	0%	1	-19%	6%
CCN(CC)C(=O)C1=C(C)N(CCCOC)C(=O)C(CC(=O)NCCc2ccccn2)C1 (centres undefined)	.	.	25	.	.
COc1ccc(CNC(=O)COC(=O)Cc2ccc(Br)cc2)cc1	-7%	.	-1	-3%	.
COc1ccc(C(=O)NC(=S)N2CCOCC2)cc1OC	-1%	11µM*	12	1%	?
O=C(O)C(Cc1ccccc1)N1C(=O)C2C3CCC(C3)C2C1=O (centres undefined)	.	.	0	.	.
NC(=O)c1c(NC(=O)c2c(F)cccc2F)sc2c1CCN(Cc1ccccc1)C2	13%	?	-8	26µM*	-6%
CCOC(=O)C1(C)CCCCN1C(=O)c1ccoc1 (centres undefined)	.	.	29	.	.
CCCC1CCC(=NNC(=O)CNc2ccc(OC)cc2)CC1 (centres undefined)	15µM*	-20%	0	-71%	1%
OCC[C@@H]1C[C@H](O)[C@@H](O)[C@]2(OCCc3cc(Cl)ccc32)O1	.	.	-14	.	.
CCOC(=O)C1(CC2CC2)CCN(Cc2cnc(-c3ccc(OC)cc3)nc2)CC1	-45%	41%	33	13µM*	1%
NS(=O)(=O)c1ccc(N2N=C(c3ccccc3)CC2c2ccccc2Br)cc1 (centres undefined)	12µM*	.	-11	?	.
Fc1ccc(Nc2nc(N3CCOCC3)nc(N3CCOCC3)n2)cc1Cl	18µM*	-10%	-27	-1%	-1%
COc1ccc(Oc2ncc3nc(-c4cccs4)c(=O)n(Cc4cccs4)c3n2)cc1	.	19%	.	.	2%
SMILES	SW480 rerep	RORg inh	IL-1B inflam inh	MCF10A rerep	Gal4-VP16 FLuc
Cc1ccc(Cl)cc1N1CCN(C(=O)C2CCN(c3nnc(-n4cccc4)s3)CC2)CC1	12%	38%	-19	?	11µM*
CCN1CCN(c2cc(C(C)(C)C)nc3c(-c4ccccc4)c(C)nn23)CC1	6.5µM*	-1%	?	?	-1%
COc1cccc(NC(=S)N(CCc2c(C)[nH]c3ccc(C)cc23)Cc2cccs2)c1	?	-4%	13	-2%	?
CCC(C)(C)NC(=O)C(c1ccccc1Cl)N(Cc1cccnc1)C(=O)CCC(=O)Nc1cc(C)on1 (centres undefined)	-5%	-2%	19	2%	-4%
N#C/C(=C\c1cc2c(cc1Br)OCO2)C(=O)NCC1CCCO1 (centres undefined)	-122%	-20%	-77*	?	?
Cc1cccc(-n2c(O)c(C=Nc3ccccc3)c3ccccc3c2=O)n1	-95%	12%	-65*	4%[9.22 µM]	-7%
Cc1ccnc(N2C(=O)c3cccc4c([N+](=O)[O-])ccc(c34)C2=O)c1	3.7µM*	6.3µM*	-101*	4.6µM*	0%[0.365 µM]
C#CCN(C(=O)C1CCC(=O)N(CCc2cccc(F)c2)C1)C1CCCCC1 (centres undefined)	.	.	2	.	.
COc1ccc(-c2csc(C(C)(O)c3ccc(OC)cc3)n2)cc1 (centres undefined)	.	.	45	.	.
C#CCCCCCCCCCCCC(O)CC(O)COC(C)=O (centres undefined)	.	-19%	.	.	-18%
COC(=O)c1ccccc1COc1cccn2c(N(C)Cc3cccs3)c(C)nc12	.	.	-78*	.	.
COc1cc(-c2nc3ccc(N4CCN(C)CC4)cc3[nH]2)cc(OC)c1OC	2%	7.1µM*	-52*	?	?
COc1ccc(-c2nc(CS(=O)CC(=O)NC3CCCCC3C)c(C)o2)cc1 (centres undefined)	-7%	-21%	11	0%	2%
CCCC[C@@H]1C[C@H]1C(NC(=O)c1cccs1)c1ccc(-c2ccccc2)cc1 (some centres undefined)	.	-17%	.	.	-5%
O=C(Cc1cccs1)N/N=C/C(Cl)=C/c1ccccc1	-7%	?	4	18%	-1%
CCSc1nnc2ccc(-c3ccc(OC)c(OC)c3)nn12	-3%	-14%	-68*	-27%	-11%
Oc1c(Cl)cc(Cl)cc1/C=N/c1nc(-c2ccc(Cl)cc2)cs1	13%	-44%	-20	?	5%
Cc1ccc(S(=O)(=O)/N=C(\N)Nc2nc(C)c3ccccc3n2)cc1	-79%	23%	-21	?	-15%
Cc1ccc(Cn2c(Cc3ccccc3)nc3ccccc32)cc1	0%	8.9µM*	8	?	?
COc1cccc(NC(=O)C2CCC2)c1	-17%	.	-5	5%	.
O=C(CSc1nnc(-c2ccncc2)n1Cc1ccco1)OC1CCCCC1	0%	10µM*	27	0%	?
